# Measured values from PubChem BioAssay (NCATS).
# Results filed as inconclusive are left out. A call without a number means that no potency is given here. Active and inactive are the calls of the source. The call rests on the fitted dose curve; in most records, active means well fitted curve in the direction sought with a large enough effect; inconclusive means small, poorly fitted or top-dose-only effect, or another doubt; inactive means no such curve, though single readings can be large; an effect the other way counts as inactive or inconclusive.
# Legend:
# [1] = Quantitative High-Throughput drug screen in 47 multiple myeloma cell lines against the NCATS MIPE library collection: H1112_PLB cell viability assay (AID 1918967; further: nearly all actives have a fitted effect of over 30% in size; further: potency means the concentration at half of the fitted maximal effect)
# Procedure, shortened: (§1)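 Relative luminescence from CellTiter-Glo served as the viability signal, referenced to DMSO-treated (100%) and cell-free medium (0%) controls. Treatment lasted 48 hours at 37C with 500 cells per well.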
# [2] = Quantitative High-Throughput drug screen in 47 multiple myeloma cell lines against the NCATS MIPE library collection: KMS27_JCRB cell viability assay (AID 1918970); further: nearly all actives have a fitted effect of over 30% in size; further: potency means the concentration at half of the fitted maximal effect
# Procedure, shortened: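 Each line is seeded at 500 cells per well and treated with library compounds for 48 hours under 37 °C, 5% CO2. CellTiter-Glo is then added for 5 min at room temperature before median relative luminescence is recorded.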
# [3] = Quantitative High-Throughput drug screen in 47 multiple myeloma cell lines against the NCATS MIPE library collection: KMS12BM_JCRB cell viability assay (AID 1918971); further: nearly all actives have a fitted effect of over 35% in size; further: potency means the concentration at half of the fitted maximal effect
# Procedure, shortened: (§2)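 qHTS of the MIPE 4.0 collection: 500 myeloma cells/well, 48 h drug exposure at 37C in 5% CO2, then CellTiter-Glo for 5 min at room temperature before luminescence reading.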
# [4] = Quantitative High-Throughput drug screen in 47 multiple myeloma cell lines against the NCATS MIPE library collection: KMS12PE_JCRB cell viability assay (AID 1918972); further: nearly all actives have a fitted effect of over 30% in size; further: potency means the concentration at half of the fitted maximal effect
# Procedure, shortened: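 CellTiter-Glo ATP luminescence gave viability after 48 h compound treatment at 37C of 500 multiple myeloma cells per well. Normalisation used DMSO-only wells as 100% and media-only wells as 0% viability; primary qHTS of approved and investigational drugs.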
# [5] = Quantitative High-Throughput drug screen in 47 multiple myeloma cell lines against the NCATS MIPE library collection: MOLP8_DSMZ cell viability assay (AID 1918977); further: nearly all actives have a fitted effect of over 45% in size
# Procedure, shortened: (§3)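 ATP-based CellTiter-Glo luminescence after 48 h drug exposure (37 °C, 5% CO2) of 500 myeloma cells per well. DMSO-only wells set 100% viability, media-only wells 0%; MIPE 4.0 library added by pin tool.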
# [6] = Quantitative High-Throughput drug screen in 47 multiple myeloma cell lines against the NCATS MIPE library collection: MM1R_ATCC cell viability assay (AID 1918981); further: nearly all actives have a fitted effect of over 35% in size; further: potency means the concentration at half of the fitted maximal effect
# Procedure, shortened: as §3
# [7] = Quantitative High-Throughput drug screen in 47 multiple myeloma cell lines against the NCATS MIPE library collection: KMS28PE_JCRB cell viability assay (AID 1918983); further: nearly all actives have a fitted effect of over 35% in size
# Procedure, shortened: as §3
# [8] = Quantitative High-Throughput drug screen in 47 multiple myeloma cell lines against the NCATS MIPE library collection: KMS34_JCRB cell viability assay (AID 1918985); further: nearly all actives have a fitted effect of over 40% in size; further: potency means the concentration at half of the fitted maximal effect
# Procedure, shortened: as §3
# [9] = Quantitative High-Throughput drug screen in 47 multiple myeloma cell lines against the NCATS MIPE library collection: Karpas25_ECACC cell viability assay (AID 1918968; further: potency means the concentration at half of the fitted maximal effect; nearly all actives have a fitted effect of over 35% in size)
# Procedure, shortened: as §1
# [10] = Quantitative High-Throughput drug screen in 47 multiple myeloma cell lines against the NCATS MIPE library collection: KMS20_JCRB cell viability assay (AID 1918973); further: nearly all actives have a fitted effect of over 45% in size; further: potency means the concentration at half of the fitted maximal effect
# Procedure, shortened: as §1
# [11] = Quantitative High-Throughput drug screen in 47 multiple myeloma cell lines against the NCATS MIPE library collection: KMS21BM_JCRB cell viability assay (AID 1918974); settings: ATP luminescence, 48 h; viability: at 45.8 µM (top of the series) unless noted; further: potency means the concentration at half of the fitted maximal effect
# Procedure, shortened: as §1
# [12] = Quantitative High-Throughput drug screen in 47 multiple myeloma cell lines against the NCATS MIPE library collection: KMS26_JCRB cell viability assay (AID 1918975); further: nearly all actives have a fitted effect of over 45% in size; further: potency means the concentration at half of the fitted maximal effect
# Procedure, shortened: as §2
# [13] = Quantitative High-Throughput drug screen in 47 multiple myeloma cell lines against the NCATS MIPE library collection: MMM1_PLB cell viability assay (AID 1918976)
# Procedure, shortened: as §3
# [14] = Quantitative High-Throughput drug screen in 47 multiple myeloma cell lines against the NCATS MIPE library collection: OCIMY1_PLB cell viability assay (AID 1918979); further: nearly all actives have a fitted effect of over 35% in size
# Procedure, shortened: as §3
# [15] = Quantitative High-Throughput drug screen in 47 multiple myeloma cell lines against the NCATS MIPE library collection: MM1S_ATCC cell viability assay (AID 1918980); further: nearly all actives have a fitted effect of over 45% in size; further: potency means the concentration at half of the fitted maximal effect
# Procedure, shortened: as §3
# [16] = Quantitative High-Throughput drug screen in 47 multiple myeloma cell lines against the NCATS MIPE library collection: NCIH929_DSMZ cell viability assay (AID 1918978); further: nearly all actives have a fitted effect of over 35% in size; further: potency means the concentration at half of the fitted maximal effect
# Procedure, shortened: as §3
# [17] = Quantitative High-Throughput drug screen in 47 multiple myeloma cell lines against the NCATS MIPE library collection: LP1_DSMZ cell viability assay (AID 1918982); further: nearly all actives have a fitted effect of over 35% in size
# Procedure, shortened: as §3
# [18] = Quantitative High-Throughput drug screen in 47 multiple myeloma cell lines against the NCATS MIPE library collection: L363_DSMZ cell viability assay (AID 1918984); further: nearly all actives have a fitted effect of over 40% in size
# Procedure, shortened: as §3
# [19] = Quantitative High-Throughput drug screen in 47 multiple myeloma cell lines against the NCATS MIPE library collection: OCIMY7_PLB cell viability assay (AID 1918987); settings: OCI-MY7 myeloma viability, CellTiter-Glo ATP, 48 h; viability (% of DMSO): at 45.8 µM (top of the series); further: potency means the concentration at half of the fitted maximal effect; nearly all actives have a fitted effect of over 65% in size
# Procedure, shortened: as §3
# [20] = Quantitative High-Throughput drug screen in 47 multiple myeloma cell lines against the NCATS MIPE library collection: OCIMY5_PLB cell viability assay (AID 1918988); further: nearly all actives have a fitted effect of over 65% in size
# Procedure, shortened: as §3
smiles,measurement,setting,value
Cc1ccc([C@@H]2O[C@H](CO)[C@@H](O)[C@H](O)[C@@H]2O)cc1Cc1ccc(-c2ccc(F)cc2)s1,Potency,[1],inactive
same,Potency,[2],23.5 µM (active)
same,Potency,[3],inactive
same,Potency,[4],20.9 µM (active)
same,Potency,[5],inactive
same,Potency,[6],18.7 µM (active)
same,Potency,[7],inactive
same,Potency,[8],23.5 µM (active)
O=C1NC(=O)C(=Cc2ccc3c(c2)OC(F)(F)O3)S1,Potency,[1],20.9 µM (active)
same,Potency,[9],18.7 µM (active)
same,Potency,[10],13.2 µM (active)
same,Potency,[11],3.32 µM (active)
same,Potency,[12],18.7 µM (active)
same,Potency,[13],10.5 µM (active)
same,Potency,[5],inactive
same,Potency,[14],inactive
same,Potency,[15],20.9 µM (active)
same,Potency,[7],inactive
CNC(=O)c1ccc2cc(C3(O)CCn4cncc43)ccc2c1 (stereo not drawn),Potency,[1],inactive
same,Potency,[3],inactive
same,Potency,[4],inactive
same,Potency,[10],inactive
same,Potency,[12],inactive
same,Potency,[16],inactive
same,Potency,[14],inactive
same,Potency,[6],inactive
same,Potency,[17],inactive
same,Potency,[7],inactive
Cn1c(N2CCCCS2(=O)=O)nc(C(=O)NCc2ccc(F)cc2)c(O)c1=O,Potency,[1],inactive
same,Potency,[9],20.9 µM (active)
same,Potency,[4],20.9 µM (active)
same,Potency,[5],inactive
same,Potency,[16],inactive
same,Potency,[15],inactive
same,Potency,[6],inactive
same,Potency,[17],inactive
same,Potency,[7],inactive
same,Potency,[8],inactive
O=C(NOCC(O)CO)c1cc(Br)c(F)c(F)c1Nc1ccc(I)cc1F (stereo not drawn),Potency,[1],0.118 µM (active)
same,Potency,[2],inactive
same,Potency,[12],inactive
same,Potency,[5],inactive
same,Potency,[16],1.05 µM (active)
same,Potency,[14],inactive
same,Potency,[7],inactive
same,Potency,[18],inactive
same,Potency,[19],0.0166 µM (active)
Cc1nnc(C(C)C)n1C1C[C@H]2CC[C@@H](C1)N2CC[C@H](NC(=O)C1CCC(F)(F)CC1)c1ccccc1 (stereo partly drawn),Potency,[1],14.8 µM (active)
same,Potency,[9],18.7 µM (active)
same,Potency,[5],inactive
same,Potency,[16],9.35 µM (active)
same,Potency,[15],1.05 µM (active)
same,Potency,[6],inactive
same,Potency,[7],inactive
same,Potency,[18],inactive
same,Potency,[20],inactive
C[C@H]1[C@H](NC(=O)C(=NOC(C)(C)C(=O)O)c2csc(N)n2)C(=O)N1S(=O)(=O)O,Potency,[1],inactive
same,Potency,[2],inactive
same,Potency,[3],1.48 µM (active)
same,Potency,[4],inactive
same,Potency,[10],16.6 µM (active)
same,Potency,[12],inactive
same,Potency,[5],inactive
same,Potency,[16],inactive
same,Potency,[14],inactive
same,Potency,[15],14.8 µM (active)
same,Potency,[17],inactive
same,Potency,[8],inactive
